Our source for the Potency values is PubChem BioAssay AID504834 (National Center for Advancing Translational Sciences (NCATS), 2011).

Among all 320,000 compounds or so, about 22,000 (6.9%) were called active. Where a call stands in place of a potency, no number is given. Not shown: some 27% with an inconclusive outcome. Calls follow the shape of the dose curve; as a rule, active = well fitted inhibition curve with a large enough effect; inconclusive = small, poorly fitted or top-dose-only effect, or another doubt; inactive = no such curve, though single readings can be large or run the other way. For the sample, actives were picked, then their nearest neighbours and some compounds at random.
Potency is read from the fitted curve at half-maximal effect.

This test is described as follows: Primary qHTS for delayed death inhibitors of the malarial parasite plastid, 96 hour incubation. As to conditions: P. falciparum luciferase reporter growth; series mostly up to 28.7 µM. From the text:
The goal of this screen is to discover new antimalarial compounds that act by inhibiting the development of the apicoplast in the malarial parasite Plasmodium falciparum. The biochemical processes that make this organelle essential for erythrocytic stage parasites are not well understood. However, antibiotics such as azithromycin and tetracycline, which target the apicoplast translational machinery, have a potent antimalarial effect.
We have developed a cell-based assay that measures parasite growth based on the expression of an integrated copy of a firefly luciferase reporter. To detect small molecules that cause this "delayed death" phenotype, erythrocytes infected with the luciferase-expressing parasites were incubated with compounds for either one or two generations, corresponding to 48 and 96 hours, respectively. Compounds that inhibit parasite growth in the second generation, but not the first, should be enriched in antimalarials that target the apicoplast. Growth inhibition is detected by a decrease in luciferase activity.
Assay Provider: David Fidock and Eric Ekland, Columbia University
Keywords: NIH Roadmap, MLPCN, MLI, MLSMR, qHTS, NCGC, qHTS, malaria, luciferase, viability
Four microliters of infected erythrocytes (2% hematocrit, 0.05% parasitemia final concentration) in culture medium were dispensed and the plates incubated for 96 hours at 37 C in 5% CO2. Two microliters of luciferase detection reagent was added and luminescence was detected by a ViewLux (PerkinElmer) reader.
Turning to `Cc1[nH]c2ccccc2c1C(=O)CN1CCCC(C)C1` (configuration not stated), the Potency result was “inactive”.

`Cc1oc(-c2cccc(Cl)c2)[n+]([O-])c1C`: the Potency is 5.22 µM (active).

Take `CSC1=NCCN1C(=O)Cc1cccc2ccccc12`: the Potency entry was “inactive”.

For `O=c1cc(CN2CCN(S(=O)(=O)/C=C/c3ccccc3)CC2)c2ccc(O)cc2o1`, the Potency was 11.7 µM (active).

With `C/C(=N\NC(=S)NC(C)C)c1ccc(C(C)(C)C)cc1`, the Potency is 3.7 µM (active).

In the case of `Nc1nonc1-n1nnc(C(=O)N/N=C\c2ccncc2)c1CN1CCCCC1`, the Potency entry is “inactive”.

Turning to `CC(C)CN(C(=O)Cn1c(=O)cnc2ccccc21)C1CCS(=O)(=O)C1` (configuration not stated), the Potency result was “inactive”.

In the case of `O=C(N/N=C/c1cccnc1)c1ccc(NC(=O)c2ccc(F)cc2)cc1`, the Potency entry was “inactive”.

On to `CCC(C)Sc1nc2c(cnn2-c2ccc(F)cc2)c(=O)[nH]1` (configuration not stated), for which the Potency entry is “inactive”.

With `Cc1ccc(C(=O)N2CC(=O)Nc3ccccc32)o1`, the Potency entry was “inactive”.

As for `Cc1nc2cccnc2nc1C`, the Potency result is “inactive”.

`CC(=O)N1CC[n+]2c(-c3ccc([N+](=O)[O-])cc3)csc21`: the Potency entry is “inactive”.

As for `CCOc1ccc(S(=O)(=O)N2CCCC(C(=O)N3CCC(C(N)=O)CC3)C2)cc1Cl` (configuration not stated), the Potency entry is “inactive”.

For the compound `O=C(c1ccc2c(c1)OCO2)N1CCOCC1`, the Potency entry is “inactive”.

On to `Nc1c(N(CCO)C(=O)C2CCCCC2)c(=O)[nH]c(=O)n1Cc1ccccc1`, for which the Potency result was “inactive”.

Turning to `C=CCn1c(SCc2ccccc2)nc2c1c(=O)[nH]c(=O)n2C`, the Potency result is “inactive”.

For the compound `CC(=O)Nc1ccc(C(=O)Nc2nc(-c3cc(C)n(Cc4ccccc4)c3C)cs2)cc1`, the Potency was 4.15 µM (active).

For the compound `Cc1ccc(C(=O)NC(=S)NCCN2CCOCC2)cc1`, the Potency result is “inactive”.

Regarding `COc1cccc(NC(=O)c2cc(S(=O)(=O)N3CCc4ccccc43)cn2C)c1`, the Potency entry is “inactive”.

On to `CC(NS(=O)(=O)c1ccc(Br)cc1)C(=O)NCC1CCCO1` (configuration not stated), for which the Potency result is “inactive”.

With `CN(C)c1ccc(Nc2c3c4c(cccc4n(C)c2=O)C(=O)c2ccccc2-3)cc1`, the Potency was 5.22 µM (active).

As to `Cc1csc(NC(=O)CSc2nc(=O)n(CCCN(C)C)c3c2CCC3)n1`, the Potency entry was “inactive”.

`CCOCCCNc1c(CC)c(C)c(C#N)c2nc3ccccc3n12`: the Potency entry was “inactive”.

`CCC(C)N(C(=O)CSc1ncnc2c1cnn2-c1ccccc1)C1CCS(=O)(=O)C1` (configuration not stated): the Potency result is “inactive”.

Turning to `CSCCC1NC2(C(=O)Nc3ccc(Cl)cc32)[C@@H]2C(=O)N(C3CCCC3)C(=O)[C@H]12` (some centres not stated), the Potency is 11.7 µM (active).

For `Cc1cccc(C)c1NC(=O)CSc1ccc([N+](=O)[O-])cn1`, the Potency entry is “inactive”.

Regarding `COc1ccc(C)cc1NC(=O)NCCCCc1ccccc1`, the Potency result was “inactive”.

`CCn1c(SCC(=O)Nc2cc(C)c(Cl)cc2OC)nnc1-c1ccco1`: the Potency entry is “inactive”.

As to `CC1CCN(C(=O)c2cc3nc(C4CC4)cc(C(F)(F)F)n3n2)CC1`, the Potency result was “inactive”.

For the compound `CCOC(=O)N1CCN(CCC(=O)Nc2ccccc2)CC1`, the Potency result is “inactive”.

Turning to `CCOc1ccc(C(CCc2ccccc2)NC(=O)c2ccc(OC)c(OC)c2)cc1OCC` (configuration not stated), the Potency was 0.233 µM (active).

Take `COc1ccc(S(=O)(=O)NC(C)C(=O)N2CCCCCC2)cc1` (configuration not stated): the Potency entry is “inactive”.

On to `Cc1ccc(C)c(NS(=O)(=O)c2c(C)[nH]c(C)c2C(=O)N2CCCCC2)c1`, for which the Potency result was “inactive”.

For `COc1ccc(N2CCN(C(=O)CCNC(=O)c3ccc(Br)cc3)CC2)cc1`, the Potency entry was “inactive”.

Take `NC(=O)c1ccc(CN2CCC(Cc3ccccc3)CC2)cc1`: the Potency result was “inactive”.

For the compound `O=c1[nH]c(N2CCN(Cc3ccc4c(c3)OCO4)CC2)nc2c1CCCC2`, the Potency was 7.38 µM (active).

For `O=C(O)Cc1sc(-c2ccc(C(=O)O)cc2)nc1-c1ccccc1`, the Potency result is “inactive”.

For the compound `CCOC(=O)c1[nH]ncc1CN1CCCC(C(=O)c2ccc(OC)cc2C)C1` (configuration not stated), the Potency is 8.28 µM (active).

On to `COc1ccccc1N1CCN(C(=O)CCS(=O)(=O)c2ccc3c(c2)NC(=O)C(C)S3)CC1` (configuration not stated), for which the Potency entry was “inactive”.

For `Cc1ccc(-n2c(SCC(=O)N3CCC(C(=O)O)CC3)nc3ccccc3c2=O)cc1C`, the Potency result was “inactive”.

`CCOC(=O)N1CCN(S(=O)(=O)c2ccc(Br)cc2)CC1`: the Potency entry is “inactive”.

For `COc1ccccc1-n1nnnc1SCC(=O)NC(=O)Cc1ccccc1`, the Potency result was “inactive”.

Turning to `CC(=O)c1c(C)[nH]c(C(=O)CN2C(=O)NC(C)(C)C2=O)c1C`, the Potency result is “inactive”.

Regarding `COc1ccc(NC(=O)C2=CC(c3ccc(OC)c(OC)c3)=NS(=O)(=O)N2C)cc1`, the Potency entry was “inactive”.

As to `Cc1ccc(CS(=O)(=O)CCC(=O)NCc2ccc(F)cc2)cc1`, the Potency entry was “inactive”.

For the compound `Cc1cc(=O)cc(C)n1-c1ccc(Cl)c(Cl)c1`, the Potency result is “inactive”.

Turning to `Cc1ccc(SCCSc2ncccn2)cc1`, the Potency entry is “inactive”.

As to `CC(=O)N/C(=N/c1nc(C)cc(C)n1)Nc1ccc(F)cc1F`, the Potency entry was “inactive”.

Take `COc1cccc(NC(=O)CN(C)C(=O)CSC(=S)N2CCCC2)c1`: the Potency entry is “inactive”.

On to `Cc1nn(Cc2ccccc2)c(C)c1C(=O)N1CCN(CC(=O)Nc2ccccc2Cl)CC1`, for which the Potency was 13.1 µM (active).

For `COc1ccc(C(=O)NC2CCN(C(=S)NCCc3ccccc3)CC2)cc1`, the Potency result was “inactive”.

For `COc1ccccc1N1CC(C(=O)Nc2nnc(SCC(=O)NC(C)C)s2)CC1=O` (configuration not stated), the Potency result was “inactive”.

As for `COc1ccc2c(c1)c1ncn(Cc3ccccn3)c(=O)c1n2C`, the Potency result is “inactive”.

In the case of `CN(C)C(CNC(=O)c1cccc(S(=O)(=O)Nc2ccc(Br)cc2)c1)c1ccco1` (configuration not stated), the Potency result was “inactive”.

With `Cc1sc2ncn(CC(=O)NCCCC(=O)N(C)Cc3ccccc3)c(=O)c2c1C`, the Potency entry was “inactive”.

`COc1ccc(CNC(=O)C(=O)N2CCC3(CC2)OCCN3S(=O)(=O)c2ccc(C)cc2)cc1`: the Potency entry was “inactive”.

With `Cc1nc2ccccc2c(=O)n1-c1ccc(Cl)cc1Cl`, the Potency result is “inactive”.

Regarding `COc1cccc(C(=O)NC(=O)Nc2nc(C)cc(C(F)(F)F)n2)c1`, the Potency entry was “inactive”.

Consider `CC(C)(C)NC(=O)C(c1ccco1)N(Cc1ccc2c(c1)OCO2)C(=O)Cn1nnc2ccccc21` (configuration not stated), for which the Potency was 14.7 µM (active).

Turning to `O=C(CNC(=O)c1cccnc1)N/N=C/c1cccnc1`, the Potency result is “inactive”.

For `c1ccc(COc2nsnc2N2CCOCC2)cc1`, the Potency entry was “inactive”.

`CC(C)Oc1ccc(C(=O)NCC(=O)Nc2ccc3c(c2)CCC3)cc1`: the Potency result was “inactive”.

`O=C(COC(=O)c1ccccn1)NNC(=O)c1ccc([N+](=O)[O-])cc1`: the Potency entry was “inactive”.

For `CCOC(=O)Cc1csc(SCC(=O)Nc2ccc(C)cc2F)n1`, the Potency entry is “inactive”.

Consider `CCOc1ccc(C(=O)Nc2ccc(S(=O)(=O)Nc3cc(C)on3)cc2)cc1`, for which the Potency is 2.94 µM (active).

Take `CC(C)CN(CC(C)C)C(=O)CN1c2cccc3cccc(c23)S1(=O)=O`: the Potency entry was “inactive”.

In the case of `CCCCn1c(N)c(N(CCOC)C(=O)c2oc3ccc(OC)cc3c2C)c(=O)[nH]c1=O`, the Potency entry is “inactive”.

For the compound `COc1cc(OC)cc(C(=O)NNC(=O)CNC(=O)c2ccc(Br)o2)c1`, the Potency entry is “inactive”.

On to `Cc1nc2ccc(S(=O)(=O)N(C)CC(=O)NC(C)c3ccccc3)cc2s1` (configuration not stated), for which the Potency result is “inactive”.

As to `Cc1c(Cl)cccc1NC(=O)CCC(=O)N/N=C/c1ccco1`, the Potency result was “inactive”.

Regarding `Cc1ccc(CNC(=O)CCN2C(=O)[C@@H]3Cc4ccccc4CN3C2=O)cc1`, the Potency entry was “inactive”.

With `Cc1cc(Br)ccc1NC(=O)CN(C)C(=O)CN1C(=O)NC2(CCCC2)C1=O`, the Potency entry is “inactive”.

For the compound `COc1ccccc1OCCCC(=O)Nc1ccc2c(c1)OCCO2`, the Potency result was “inactive”.

As for `Cc1cccc(NC(=O)c2sc3nc4c(c(-c5ccco5)c3c2N)CCC4)c1`, the Potency was 1.85 µM (active).

For the compound `Cn1c(=O)c2c(nc(Br)n2CCSc2nc3ccccc3o2)n(C)c1=O`, the Potency result was “inactive”.

On to `O=C(Nc1ccccc1N1CCOCC1)c1ccc(OCc2cscn2)cc1`, for which the Potency entry is “inactive”.

In the case of `COc1cc(CNCc2ccc(OC)c3ccccc23)cc(OC)c1OC`, the Potency result is “inactive”.

Turning to `COc1ccc(OC)c(-c2csc(-c3cccs3)n2)c1`, the Potency entry was “inactive”.

As for `Cc1ccccc1N1CCN(S(=O)(=O)c2ccc3ccccc3c2)CC1`, the Potency result is “inactive”.

For `FC(F)(F)C1CCCN(c2nsc3ccccc23)C1` (configuration not stated), the Potency result is “inactive”.

Take `O=C(CSC1=Nc2ccccc2C2=NC(c3ccccc3)C(=O)N12)NCC1CCCO1` (configuration not stated): the Potency is 7.38 µM (active).

On to `O=C(CCc1nc(-c2ccccc2)no1)Nc1cccc(C(=O)NC2CC2)c1`, for which the Potency result was “inactive”.

Regarding `CC(C)(CNC(=O)CNC(=O)C1CCCCC1)N1CCOCC1`, the Potency result was “inactive”.

On to `Cc1ccc(C)c(N2CCN(C(=O)CCCCn3c(=O)[nH]c4ccccc4c3=O)CC2)c1`, for which the Potency result is “inactive”.

Turning to `Cc1cccc(C(=O)NNC(=O)CSc2nnc(C(C)C)n2C)c1`, the Potency entry was “inactive”.

On to `CCNS(=O)(=O)c1ccc(NC(=O)Nc2cccc(C(F)(F)F)c2)cc1`, for which the Potency entry was “inactive”.

As for `CCOC(=O)c1cc2c(nc1NC(=S)Nc1ccccc1)CC(C)(CC)OC2` (configuration not stated), the Potency is 13.1 µM (active).

With `Cc1ccc(C(=O)CCC(=O)N(C)CC(=O)Nc2c(Cl)cccc2Cl)cc1`, the Potency result was “inactive”.

`O=C(CSc1ccc(-c2ccco2)nn1)NCc1ccc2c(c1)OCO2`: the Potency entry is “inactive”.

As to `CS(=O)(=O)Nc1cccc(C2=NN(C(=O)c3cccc(F)c3)C(c3cccs3)C2)c1` (configuration not stated), the Potency result is “inactive”.

Turning to `CCOC(=O)C1(CCOc2ccccc2)CCN(C(=O)c2cncs2)CC1`, the Potency is 9.28 µM (active).

Regarding `CCOCC(=O)Nc1sc2c(c1C(=O)OCC)CCCC2`, the Potency entry was “inactive”.

Take `CCOC(=O)C1=C(O)/C(=C/c2ccc(OCC(=O)Nc3ccc(C)cc3)cc2)N=C1C`: the Potency result was “inactive”.

Take `Cc1ccc(NS(=O)(=O)c2ccc3c(c2)NC(=O)CO3)cc1`: the Potency result is “inactive”.

Regarding `CC(C)c1ccc(Cc2nnc(NCCCO)[nH]c2=O)cc1`, the Potency result was “inactive”.

Take `NS(=O)(=O)c1ccc2nc(NC(=O)C3=COCCO3)sc2c1`: the Potency entry was “inactive”.

`CC(=O)Nc1ccc(NC(=O)COC(=O)c2ccccc2C(=O)c2ccccc2)cc1`: the Potency entry is “inactive”.

Take `CCOc1ccc(C(C)=O)cc1COC(=O)CNC(=O)c1cccs1`: the Potency entry is “inactive”.

`COc1ccc(/C=C/C(=O)Nc2ccc(C)cc2)cc1S(=O)(=O)N1CCOCC1`: the Potency was 11.7 µM (active).

For `Cc1ccc(NC(=O)CN(C)C(=O)Cn2nnc(-c3ccccc3)n2)cc1`, the Potency result is “inactive”.

`Cc1c(S(=O)(=O)NC(C)c2ccccc2)c(=O)n(C)c(=O)n1C` (configuration not stated): the Potency entry was “inactive”.

For `COc1ccccc1NC(=O)CCC(=O)OC(C)C(=O)c1ccccc1` (configuration not stated), the Potency entry was “inactive”.

In the case of `CCC(=O)Nc1cc(C(F)(F)F)ccc1N1CCCC1`, the Potency entry was “inactive”.

Take `Cn1c(=O)[nH]c(=O)c2c1nc(N(CCO)Cc1ccccc1)n2Cc1ccccc1Cl`: the Potency entry is “inactive”.

For the compound `O=S(=O)(c1cccs1)N1CCN(CCOc2ccccc2)CC1`, the Potency entry is “inactive”.

Consider `CC(=O)Nc1ccc(NC(=O)C(C)OC(=O)C2CC(=O)N(CCc3ccccc3)C2)cc1` (configuration not stated), for which the Potency entry is “inactive”.

With `CCOc1ccc(-n2c(SCC(N)=O)nnc2-c2ccco2)cc1`, the Potency was 3.7 µM (active).
